Experimental data from article PMC11024108.

Each substance was assayed against Septin-5 (UniProt Q9Z2Q6) (assay: cross-link between two proteins; cross-linking mass spectrometry).
Sequence of Septin-5 (Q9Z2Q6 whole entry): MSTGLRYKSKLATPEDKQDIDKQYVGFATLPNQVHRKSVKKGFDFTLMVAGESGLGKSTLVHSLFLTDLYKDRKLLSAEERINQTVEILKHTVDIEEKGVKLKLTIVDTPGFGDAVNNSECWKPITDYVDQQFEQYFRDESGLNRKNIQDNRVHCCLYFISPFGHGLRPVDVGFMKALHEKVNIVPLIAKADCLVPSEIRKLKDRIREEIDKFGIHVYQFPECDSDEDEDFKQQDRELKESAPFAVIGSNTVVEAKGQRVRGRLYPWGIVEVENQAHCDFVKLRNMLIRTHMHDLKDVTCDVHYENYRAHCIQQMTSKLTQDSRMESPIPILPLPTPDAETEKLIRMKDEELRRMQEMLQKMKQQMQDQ

Listed as a hit, yes:
Septin-6, Q9R1T4
Septin-4, P28661
Septin-11, Q8C1B7
Septin-8, Q8CHH9
